ELG1 DNA repair – qHTS screen for small molecules that inhibit ELG1-dependent DNA repair in human embryonic kidney (HEK293T) cells expressing luciferase-tagged ELG1; HEK293T ELG1-luciferase reporter, luminescence, 16 h; DNA damage induced by 5-fluorouridine; Potency, µM (highest dose often 46.1 µM), without a hit: top-dose activity change, negative = inhibition, actives largely listed as inhibitors; hit rate 2.3% among 330,000; also: % is scaled to controls: 0 for no effect and ±100 for the full control effect; nearly all actives have a fitted effect of over 55% in size
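5-Fluorouridine DNA damage + compound/DMSO, 2,000 cells/well, 16 h, 37 °C/5% CO2. ONE-Glo, 30 min RT, luminescence. Readout = decrease in reporter signal.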
FLuc counter – qHTS profiling assay for firefly luciferase inhibitor/activator using purifed enzyme and Km concentrations of substrates (counterscreen for miR-21 project); Luciferin 4-monooxygenase (Photinus pyralis), P08659; purified FLuc, Km substrates, luminescence inhibition; Potency, µM (top dose mostly 57.5 µM), for inactives: at the highest dose activity change, negative = inhibition, most hits filed as inhibitors; hit rate 6.9% among 360,000; AID 588342, 2011;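 also: plate controls were vehicle for no effect and reference inhibitor for full effect; nearly all actives have a fitted effect of over 55% in size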
Target sequence (P08659 whole entry, looked up): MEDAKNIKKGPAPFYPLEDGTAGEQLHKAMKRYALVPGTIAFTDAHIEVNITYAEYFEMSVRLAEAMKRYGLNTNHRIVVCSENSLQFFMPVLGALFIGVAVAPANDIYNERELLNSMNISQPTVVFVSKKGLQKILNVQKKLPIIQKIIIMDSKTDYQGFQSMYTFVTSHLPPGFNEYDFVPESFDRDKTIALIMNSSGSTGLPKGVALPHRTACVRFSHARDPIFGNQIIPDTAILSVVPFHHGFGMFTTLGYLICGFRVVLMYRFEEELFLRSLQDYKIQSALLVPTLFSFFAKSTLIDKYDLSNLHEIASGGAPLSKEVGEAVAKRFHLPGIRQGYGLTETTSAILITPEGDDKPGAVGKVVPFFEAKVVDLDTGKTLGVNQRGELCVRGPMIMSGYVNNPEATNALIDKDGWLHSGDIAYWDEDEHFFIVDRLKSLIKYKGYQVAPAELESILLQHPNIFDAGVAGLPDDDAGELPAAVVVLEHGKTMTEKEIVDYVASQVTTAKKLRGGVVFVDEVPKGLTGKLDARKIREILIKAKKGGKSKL
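Biochemical qHTS of compounds, final roughly 60 µM downward over six points, against 10 nM purified firefly luciferase using Km concentrations of substrates (10 uM D-luciferin, 10 uM ATP) in Tris acetate pH 7.5 buffer; luminescence output.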
Rab9 promoter act – qHTS Assay for Rab9 Promoter Activators; Huh7 Rab9 promoter-luciferase reporter, luminescence, 24 h; Potency, µM (highest dose often 9.22 µM), for inactives: at the top dose activation, negative = inhibition, hits mostly activators; hit rate 2.8% among 320,000; AID 485297, 2010; also: % of control where 0% means no effect; nearly all actives have a fitted effect of over 60% in size
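Huh7 cells stably carrying a Rab9 promoter-luciferase reporter, 1500 cells per well in OP-MEM I with 10% FBS, treated with compound 24 hours at 37C. Luciferase activity read by luminescence after 10 minutes with Amplite reagent.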
ELG1 genotoxic – qHTS screen for small molecules that induce genotoxicity in human embryonic kidney (HEK293T) cells expressing luciferase-tagged ELG1 | HEK293T ELG1-luciferase reporter, luminescence, 16 h | Potency, µM (series often up to 46 µM), inactives show at the highest dose activity change, positive = activation, most hits filed as activators | hit rate 1.3% among 330,000; also: % of control where 0% means no effect; nearly all actives have a fitted effect of over 60% in size
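DMSO vehicle served as control against compound-treated ELG1-luciferase HEK293T cells; exposure lasted 16 hr at 37 °C and 5% CO2, followed by ONE-Glo luminescence detection after 30 min.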
SMN2 splice enh – qHTS Assay for Enhancers of SMN2 Splice Variant Expression; Potency, µM (titrated, usually from 46.1 µM), inactives show at the top dose activity change, positive = activation, actives largely listed as activators; hit rate 2.8% among 210,000; HEK293 SMN2-luciferase splicing reporter, luminescence, 30-36 h; AID 1458, 2008; also: % of control where 0% means no effect; nearly all actives have a fitted effect of over 55% in size
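HEK293 cells carry an SMN2 […]–luciferase reporter in which exon 7 inclusion puts luciferase in frame. Cells were plated 10-12 h before compound addition, then incubated 30-36 h at 37C. ONE-Glo luminescence was read; sodium butyrate at 4.5 mM final served as control.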
NPC1 prom act – qHTS Assay for NPC1 Promoter Activators. hit rate 2.4% among 320,000. Huh7 NPC1 promoter luciferase reporter, 24 h. Potency, µM (doses to about 9.22 µM), inactives show at the highest dose activation, usual class: activators. AID 485313, 2010; also: % of control where 0% means no effect; nearly all actives have a fitted effect of over 60% in size
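Compounds in DMSO were transferred onto Huh7 NPC1-luciferase reporter cells pre-incubated 2 h; after 24 h at 37 °C, Amplite reagent was dispensed and luminescence recorded 10 min later.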
An asterisk follows results filed as active; u = inconclusive; x = no result shown. Only some compounds are listed: those with a hit (about 9.3% of all), similar ones and a draw of the others. Calls follow the shape of the dose curve; as a rule, active = well fitted curve in the direction sought with a large enough effect; inconclusive = small, poorly fitted or top-dose-only effect, or another doubt; inactive = no such curve, though single readings can be large; an effect the other way counts as inactive or inconclusive. Potency is read from the fitted curve at half-maximal effect.

SMILES	ELG1 DNA repair	FLuc counter	Rab9 promoter act	ELG1 genotoxic	SMN2 splice enh	NPC1 prom act
O=C(CNC(=O)c1ccccc1)OCc1nc2ccccc2s1	u	9.5µM*	7%	u	x	8%
CCn1c(O)c(C=C2N=c3ccccc3=N2)sc1=S	-5%	2%	1%	0%	-13%	-1%
Cc1ccc(C)c(N2CCN(C3CCCC(C)C3)CC2)c1 (stereo unspecified)	-20%	0%	1%	-11%	x	0%
c1ccc(-c2noc(-c3cccc4ccccc34)n2)nc1	u	0.76µM*	28%	u	16µM*	u
Cc1nc(N)sc1-c1csc(N(C)c2ccc(O)cc2)n1	u	4.8µM*	u	u	u	u
Cc1ccc(C(=O)NCc2cccnc2)o1	7%	1%	4%	1%	x	2%
CC[N+]1=C(C)C(C)(C)c2cc(C)ccc21	13µM*	-1%	-3%	-11%	-17%	-10%
O=C(O)c1ccccc1CSc1nc2ccccc2[nH]1	u	11µM*	u	u	x	u
COc1ccc(Oc2ccc(C(F)(F)F)cc2NC(=O)c2ccc(OC)cc2)cc1	-29%	-2%	-5%	-4%	x	-3%
COc1ccccc1C(CNC(=O)c1oc2ccccc2c1C)N1CCCC1 (stereo unspecified)	-21%	24µM*	-6%	-2%	x	1%
CSc1nc2ccc(NC(=O)c3ccc(=O)n(C)n3)cc2s1	u	17µM*	u	22%	-17%	28%
COc1cccc(CC(NC(C)=O)C(=O)NC2CCN(c3c(Cc4ccccc4)c(C)nc4ncnn34)CC2)c1 (stereo unspecified)	u	0%	0%	0%	-4%	2%
C=CC[C@@H](CC(=O)N(CCO)Cc1ccccc1)C(=O)N[C@@H](COC(=O)[C@H](CC=C)CC(=O)OC(C)(C)C)Cc1c[nH]c2ccccc12	u	x	x	-10%	x	x
Nc1nc2c(-c3ccc(Br)cc3)nnn2c2ccccc12	u	0.43µM*	0.63µM*	12µM*	x	1µM*
CCN1CCN(C(=O)c2cc(-c3ccc(Cl)s3)nc3ccccc23)CC1	-9%	19µM*	-1%	-6%	x	-2%
Cc1ccc(NNC(=O)c2cc(C)on2)c(C)c1	u	-1%	3%	10%	x	0%
Cc1cc(C(=O)CSc2nc3ccccc3[nH]2)c(C)n1Cc1ccco1	u	0.76µM*	0.5µM*	u	u	0.71µM*
COc1cc(SC)ccc1C(=O)Nc1ccncc1	-2%	u	-21%	12%	-50%	0%
CCOc1cc(CNS(=O)(=O)c2ccc3c(c2)C(C)(C)C(=O)N3)cc(OCC)c1OCC	x	-2%	x	x	x	x
COc1ccc2[nH]c(=O)c(CN(Cc3ccccc3OC)Cc3nnnn3CC3CCCO3)cc2c1 (stereo unspecified)	16µM*	-2%	6%	-8%	0%	8%
O=C(Nc1ccc2c(c1)OCO2)N1CCN(S(=O)(=O)c2ccc(Cl)cc2)CC1	-1%	1%	-4%	-11%	-9%	-2%
O=C(Nc1cccc(-c2cn3c(n2)SCC3)c1)c1ccc(Br)o1	u	u	0%	-1%	11%	0%
CC(C)Cn1c(N)c(C(=O)COC(=O)c2ccccc2C(=O)c2ccccc2)c(=O)n(C)c1=O	16µM*	x	x	-7%	x	x
Oc1ccc(Cl)cc1/C=N/c1nccs1	-8%	-2%	2%	0%	-16%	-1%
Cc1cccc(C(=O)Nc2cc(-c3nc4cccnc4s3)ccc2C)c1	x	-2%	x	x	x	x
SMILES	ELG1 DNA repair	FLuc counter	Rab9 promoter act	ELG1 genotoxic	SMN2 splice enh	NPC1 prom act
O=C(N/N=C/c1cccnc1)C(O)(c1ccccc1)c1ccccc1	-8%	0%	-1%	0%	-18%	-2%
O=C(COC(=O)c1c(F)cccc1F)c1ccc[nH]1	19%	17µM*	13%	4%	x	4%
Cc1ccccc1-n1nnnc1Sc1nnnn1-c1ccccc1	u	8%	-12%	-19%	27%	-4%
Cc1nc2ccccc2nc1N/N=C/c1ccc(O)cc1	u	8.5µM*	25%	u	x	-1%
Cc1ccc(-c2ccc(NC(=O)C3C4C=CC(C4)C3C(=O)O)cc2)o1 (stereo unspecified)	u	15µM*	3.2µM*	15%	-28%	3.5µM*
O=C(CSc1ccccn1)N/N=C/c1cc([N+](=O)[O-])ccc1O	16µM*	-5%	-3%	7%	x	-2%
O=C(NCC1CCCO1)c1coc2nc3ccccc3nc12 (stereo unspecified)	u	11µM*	9%	-1%	5%	3%
O=C(N/N=C/c1ccc(O)cc1)c1csc2c1CCCC2	27%	13µM*	23%	9%	30%	22%
COc1ccccc1/C=C\C=N\NC(=O)c1ccco1	u	u	u	u	23%	20%
COc1ccc(-c2nc(CSCC(=O)NC3CCCC3)c(C)o2)cc1OC	15µM*	1%	-4%	-3%	x	-1%
CCCc1nn2c(=O)cc(COC(=O)c3cccs3)nc2s1	x	27µM*	x	x	x	x
CN(C)S(=O)(=O)c1cccc(NC(=O)COC(=O)c2cc3ccccc3oc2=O)c1	u	13µM*	3.2µM*	9.2µM*	x	3.5µM*
CCOC(=O)c1cnc2c(ccc3ccccc32)c1Nc1ccc(OCC)cc1	x	-7%	x	x	-4%	x

Screening data (PubChem BioAssay)
